PubChem BioAssay (EPA / NIEHS)
Inconclusive results are not listed. Calls of active or inactive are those of the source. Rule for the calls, unless noted: active = hit-call score of the fitted dose curve at least 0.9, where 1 is the maximum; inconclusive = response in the unintended direction; inactive = score below 0.9.

Experiments:
[1] = target: Cellular tumor antigen p53 (Homo sapiens) (UniProt P04637); test: TOX21_p53_BLA_p2_ratio: Tox21 HCT-116 p53 Agonism Beta-lactamase Assay, Ratio, Phase 2 (AID 2283592)
Summary of the method: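 In this cell-based reporter format, HCT116 cells were dosed with chemicals delivered from DMSO by 217-fold dilution and incubated 16 h at 37C. Emission at 460 and 530 nm after 2 h CCF4-AM loading provided the ratio, fitted upward versus DMSO.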

[2] = TOX21_p53_BLA_p3_viability: Viability Assessment in the Tox21 HCT-116 p53 Agonism Beta-lactamase Assay, Phase 3 (AID 2283593);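 note: cells exposed to compound for 16 h before reading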
Summary of the method: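 HCT-116 cells (4000/well) rested 5 h at 37C, then got DMSO compounds by pin tool (217-fold dilution) for 16 h at 37C, 5% CO2. After the bla read, CellTiter-Glo was added and luminescence read at 30 min, room temperature.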

[3] = target: Cellular tumor antigen p53 (Homo sapiens) (UniProt P04637); test: TOX21_p53_BLA_p5_ratio: Tox21 HCT-116 p53 Agonism Beta-lactamase Assay, Ratio, Phase 5 (AID 2283599)
Summary of the method: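 HCT-116 cells carrying a p53-inducible beta-lactamase reporter were seeded at 4000 cells/well and dosed after 5 h with compound in DMSO (217-fold dilution). After 16 h at 37C, CCF4-AM substrate was added for 2 h, and the 460/530 nm emission ratio was scored as gain-of-signal versus DMSO.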

[4] = TOX21_p53_BLA_p5_viability: Viability Assessment in the Tox21 HCT-116 p53 Agonism Beta-lactamase Assay, Phase 5 (AID 2283600)
Summary of the method: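 Compounds, pinned from DMSO at 217-fold dilution, were left on the cells for 16 h. The viability endpoint was ATP content measured by CellTiter-Glo luminescence, where falling signal reflects cytotoxicity.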

[5] = target: Cellular tumor antigen p53 (Homo sapiens) (UniProt P04637); test: TOX21_p53_BLA_p4_ratio: Tox21 HCT-116 p53 Agonism Beta-lactamase Assay, Ratio, Phase 4 (AID 2283601)
Summary of the method: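 HCT116 cells carrying an inducible beta-lactamase reporter were plated at 4000 cells/well, rested 5 h, then exposed to compounds in DMSO (217-fold dilution) for 16 h at 37C. CCF4-AM substrate was loaded 2 h at room temperature; 460/530 nm emission ratio scored gain-of-signal versus DMSO.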

[6] = TOX21_p53_BLA_p4_viability: Viability Assessment in the Tox21 HCT-116 p53 Agonism Beta-lactamase Assay, Phase 4 (AID 2283597);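 note: hits lower the luminescence signal meaning cytotoxicity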
Summary of the method: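 We seeded HCT116 p53 reporter cells at 4000/well and waited 5 h. We then added compounds in DMSO at a 217-fold dilution and incubated for 16 h. Viability was read as CellTiter-Glo luminescence after 30 min at RT.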

[7] = ACEA_ER_AUC_viability: ACEA Biosciences xCELLigence Real-Time Cell Analysis on Estrogen Receptor Agonism for Viability (AID 2283782);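 note: continuous compound exposure with impedance area under curve over 80 h; hit means loss of impedance signal meaning reduced cell growth or viability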
Summary of the method: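 T-47D human breast cells in phenol red-free RPMI1640 with 10% charcoal-stripped FBS were dosed with an 8-point 1:4 dilution series from 100 uM top final concentration, in duplicate. Impedance-based growth was followed for 80 h; AUC analysed versus DMSO.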

[8] = CCTE_Harrill_HTTr_Viability_MCF7: CCTE's 6-hour Cell Viability Assessment for the High-Throughput Transcriptomics (HTTr) Platform, in MCF-7 cells cultured in DMEM + 10% fetal bovine serum, Harrill Lab (AID 2284010; active = hit-call score of the fitted dose curve at least 0.9, where 1 is the maximum; inactive = score below 0.9)
Summary of the method: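 Membrane integrity was scored by high-content imaging of propidium iodide dye exclusion after a 6 h exposure across an eight-point dilution series. Data were fitted bidirectionally relative to DMSO as negative control and baseline.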

[9] = CCTE_Harrill_HTTr_Apoptosis_MCF7: CCTE's 6-hour Apoptosis Assessment for the High-Throughput Transcriptomics (HTTr) Platform, in MCF-7 cells cultured in DMEM + 10% fetal bovine serum, Harrill Lab (AID 2284011; active = hit-call score of the fitted dose curve at least 0.9, where 1 is the maximum; inactive = score below 0.9)
Summary of the method: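 Read-out: CellEvent Caspase 3/7 Green signal by high content imaging, gain-of-signal indicating apoptosis. MCF-7 cells, DMEM + 10% FBS, eight-point dilution series, 6 h exposure. Curves fitted bidirectionally relative to DMSO negative control.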

[10] = CCTE_Harrill_HTTr_CellCount_MCF7: CCTE's Cell Proliferation Assessment for the High-Throughput Transcriptomics (HTTr) Platform, Harrill Lab (AID 2284012);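 note: cells exposed to compound for six hours; intended direction is loss of nuclei count meaning fewer cells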
Summary of the method: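 MCF-7 cells were exposed for 6 h to an eight-point dilution series; Hoechst-labeled nuclei were counted by high content imaging. Curves were fitted bidirectionally against DMSO as negative control and baseline, with signal loss indicating reduced cell count.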

[11] = target: Cellular tumor antigen p53 (Homo sapiens) (UniProt P04637); test: TOX21_p53_BLA_p3_ratio: Tox21 HCT-116 p53 Agonism Beta-lactamase Assay, Ratio, Phase 3 (AID 2283596)
Summary of the method: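 HCT116 p53-bla cells (4000/well) given compound in DMSO (217-fold dilution) after 5 h, incubated 16 h at 37C. CCF4-AM substrate 2 h at room temperature; 460/530 nm emission ratio, gain fitted against DMSO.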

Measured: outcome

Cellular tumor antigen p53 (Homo sapiens), sequence (P04637 whole entry, looked up): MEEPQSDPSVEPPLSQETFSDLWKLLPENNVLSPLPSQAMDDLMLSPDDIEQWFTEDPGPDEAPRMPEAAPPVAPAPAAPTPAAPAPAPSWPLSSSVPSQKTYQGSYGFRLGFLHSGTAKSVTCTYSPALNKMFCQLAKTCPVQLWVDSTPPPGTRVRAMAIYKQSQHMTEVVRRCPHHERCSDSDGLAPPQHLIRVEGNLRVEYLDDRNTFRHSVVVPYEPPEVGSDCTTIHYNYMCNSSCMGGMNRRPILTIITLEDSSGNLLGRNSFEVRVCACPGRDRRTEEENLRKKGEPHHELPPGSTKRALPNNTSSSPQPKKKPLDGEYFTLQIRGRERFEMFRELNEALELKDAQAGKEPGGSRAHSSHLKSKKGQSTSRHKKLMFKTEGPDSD

Cc1cc(N)c(S(=O)(=O)O)cc1Cl
inactive: [1] | [2] | [3]

CC1(C)S[C@@H]2[C@H](NC(=O)[C@@H](NC(=O)N3CCNC3=O)c3ccccc3)C(=O)N2[C@H]1C(=O)O
inactive: [1] | [2] | [3] | [4] | [5]

CS(=O)(=O)CCNCc1ccc(-c2ccc3ncnc(Nc4ccc(OCc5cccc(F)c5)c(Cl)c4)c3c2)o1
inactive: [1] | [2] | [3] | [5]

Cc1cccc(O)c1N
inactive: [1] | [2] | [3] | [5]

Oc1ccc(C(O)CNCCCCCCNCC(O)c2ccc(O)c(O)c2)cc1O (configuration not stated)
inactive: [1] | [2] | [3] | [4]

O=C(c1ccc(Cl)cc1)c1ccc(Cl)cc1
inactive: [1] | [2] | [6] | [4] | [5] | [7] | [8] | [9] | [10]

CCN(CC)CC(=O)Nc1c(C)cccc1C
inactive: [1] | [2] | [3] | [5]

Nc1cc(C(=O)O)c(O)c(S(=O)(=O)O)c1
inactive: [1] | [2] | [3] | [4]

CC(=O)OCC(=O)[C@@]1(O)[C@H](C)C[C@H]2[C@@H]3C[C@H](F)C4=CC(=O)C=C[C@]4(C)[C@H]3[C@@H](O)C[C@@]21C
inactive: [1] | [2] | [6] | [5]

CCN1C(=O)c2ccccc2C1Nc1ccc(OCCN2CCCCC2)cc1 (configuration not stated)
inactive: [1] | [2] | [3] | [5]

CN[C@@H]1CCc2[nH]c3ccc(C(N)=O)cc3c2C1
inactive: [1] | [2] | [3] | [5]

O=C1c2ccccc2C(=O)N1CO
inactive: [1] | [2] | [3] | [4] | [5]

NCC1CCC(C(=O)Oc2ccc(CCC(=O)O)cc2)CC1 (configuration not stated)
inactive: [1] | [2] | [6] | [5]

Cc1scc2c1N(C(=O)CN1CCN(C)CC1)c1ccccc1NC2=O
inactive: [1] | [2] | [3]

FC(F)(F)c1ccccc1-n1ccnc1
inactive: [1] | [2] | [3] | [4]

CC(=O)Nc1ccc(OCC(O)CNC(C)C)cc1 (configuration not stated)
inactive: [1] | [2] | [3] | [4] | [5]

CCN1CCCC1CNC(=O)c1cc(S(N)(=O)=O)ccc1OC (configuration not stated)
inactive: [1] | [2] | [3] | [4] | [5] | [8] | [9]

CN1CCN(c2cc3c(cc2F)c(=O)c(C(=O)O)cn3-c2ccc(F)cc2)CC1
inactive: [1] | [2] | [3] | [4] | [5]

CCN(CCO)CCCC(C)Nc1ccnc2cc(Cl)ccc12 (configuration not stated)
inactive: [1] | [2] | [3] | [4] | [5]

CC(C)C(=O)OCC(C)(C)C(O)C(C)C (configuration not stated)
inactive: [1] | [2] | [3] | [4] | [5]

COc1cc(C(=O)N2CCCCCCC2)cc(OC)c1OC
inactive: [1] | [2] | [6] | [4] | [5]

C[C@@H](c1ncncc1F)[C@](O)(Cn1cncn1)c1ccc(F)cc1F
inactive: [1] | [2] | [6] | [4] | [5]

COC(=O)CC[C@H](N)C(=O)O
inactive: [1] | [2] | [3]

O=C(Oc1ccccc1C(=O)O)c1ccccc1O
inactive: [1] | [2] | [6] | [5]

CC(N)CN (configuration not stated)
inactive: [1] | [2] | [3] | [5]

CC(=O)OCC1=C(C(=O)O)N2C(=O)[C@@H](NC(=O)Cc3ccccc3)[C@H]2SC1
inactive: [1] | [2] | [6] | [5]

CC(C)(C)NSc1nc2ccccc2s1
inactive: [1] | [2] | [6] | [4] | [5]

CCCCCCOC(=O)c1cccnc1
inactive: [1] | [2] | [3] | [4] | [5]

CN(C)CCC(O)(c1ccccc1)c1ccccc1Cl (configuration not stated)
inactive: [1] | [2] | [3] | [4]

C=CCCCCCC
inactive: [1] | [2] | [3] | [4]

Cc1cccc(C)c1NC(=O)NC1=CCCN1C
inactive: [1] | [2] | [6] | [5]

CC(C)(C)c1nnc(NS(=O)(=O)c2ccccc2)s1
inactive: [1] | [2] | [3] | [4]

CCC(C=O)CC
inactive: [1] | [2] | [3] | [5]

CCCCc1ncc(/C=C(\Cc2cccs2)C(=O)O)n1Cc1ccc(C(=O)O)cc1
inactive: [1] | [2] | [3] | [5]

CCCCCCCC/C=C\CCCCCCCC(=O)OCCCC
inactive: [1] | [2] | [4]

Cc1ccccc1N1C(=O)c2cc(S(N)(=O)=O)c(Cl)cc2NC1C (configuration not stated)
inactive: [1] | [2] | [6] | [4] | [5]

Nc1cccc2c(=O)[nH][nH]c(=O)c12
inactive: [1] | [2] | [3] | [4] | [5]

N[C@@H](C(=O)N[C@@H]1C(=O)N2C(C(=O)O)=C(Cl)CC[C@H]12)c1ccccc1
inactive: [1] | [2] | [3] | [4]

C=CC[N+]1([C@H]2C[C@H]3[C@@H]4CC[C@H]5C[C@H](O)[C@@H](N6CCOCC6)C[C@]5(C)[C@H]4CC[C@]3(C)[C@H]2OC(C)=O)CCCC1
inactive: [1] | [11] | [6] | [3]
